Screening results: PubChem, National Center for Advancing Translational Sciences (NCATS)
Shown are actives, neighbours in structure and some others; about 2.7% of the full set was active somewhere.
Nrf2 activator: activates Nrf2 signaling; AID 624171; 410,000 tested, 0.31% active; Potency, µM (series often up to 46.1 µM), for the others: top-dose activation, actives largely listed as activators; AREc32 ARE-luciferase reporter (MCF7-derived line), luminescence, 24 h; further: potency means the concentration at half of the fitted maximal effect; % of control where 0% means no effect; nearly all actives have a fitted effect of over 65% in size
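Cells of the AREc32 ARE-luciferase line are plated in OPTI-MEM containing 5% FBS and left overnight at 37 deg C. Compounds are pinned in, incubation continues 24 hr, and firefly luciferase signal is then measured.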
ERG-DNA inh: inhibitors of human ERG Ets domain-DNA interaction; P11308; fluorescence polarization, His-ERG Ets domain / labelled DNA; Potency, µM (series often up to 76.9 µM), inactives show top-dose FP activity, negative = inhibition, usual class: inhibitors; 370,000 tested, 0.028% active; active means well fitted inhibition curve with a large enough effect in the polarisation, with a control signal flat; inconclusive means small, poorly fitted or top-dose-only effect, or effect the other way, or a change in a side signal; inactive means no such curve, though single readings can be large or run the other way; the % refers to the polarisation;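 further: polarization taken with two DNA probes labelled with fluorescein and Texas red; potency means the concentration at half of the fitted maximal effect; % of control where 0% means no effect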
Target sequence (P11308 whole entry, looked up, the tested form may be a part): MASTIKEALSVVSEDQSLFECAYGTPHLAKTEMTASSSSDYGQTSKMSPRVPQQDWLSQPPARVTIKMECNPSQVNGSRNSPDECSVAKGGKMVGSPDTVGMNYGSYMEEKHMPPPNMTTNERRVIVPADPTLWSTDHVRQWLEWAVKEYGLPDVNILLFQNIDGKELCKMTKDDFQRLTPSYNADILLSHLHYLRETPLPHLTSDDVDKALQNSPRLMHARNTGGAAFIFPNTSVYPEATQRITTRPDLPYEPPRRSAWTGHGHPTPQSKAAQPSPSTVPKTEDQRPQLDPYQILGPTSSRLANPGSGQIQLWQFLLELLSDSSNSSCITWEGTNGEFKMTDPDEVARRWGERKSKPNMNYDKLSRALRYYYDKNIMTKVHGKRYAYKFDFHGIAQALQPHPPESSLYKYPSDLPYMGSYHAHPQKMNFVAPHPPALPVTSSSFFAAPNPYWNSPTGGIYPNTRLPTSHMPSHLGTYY
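His-tagged ERG Ets domain (1 uM in the protein solution; 300mM KCl, 50mM Tris-HCl, 1mM EDTA, 1mM DTT, pH 7.5) received compound, then a probe mix of 5 nM fluorescein-DNA and 100nM Texas-615-DNA. Fluorescence polarization was read for both dyes.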
LDHA block: LDHA (human) enzyme inhibition | purified LDHA, NADH/diaphorase-resazurin fluorescence; hits give low values | activity change, % (values are at about 110 or 230 µM) | AID 1347041 | 480,000 tested, 0.15% active; in the data active means activity change below about -30%; inconclusive means mostly about -25% to -30%;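 further: plate controls were DMSO wells for no effect and wells without enzyme for full effect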
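LDH5 2 nM; NADH 0.06 mM, pyruvate 0.2 mM; 200 mM Tris pH 7.4, EDTA, Tween-20; 5 min RT. Detection: diaphorase 0.133 mg/mL + resazurin 37 µM, fluorescence ex540/em590 at 0 and 20 min; normalized to enzyme-free and DMSO wells.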
A549 viability: counter-screen for Nrf2 inhibitors: cytotoxicity in A549 cells | 390,000 tested, 0.16% active | A549 ARE-Fluc cells, CellTiter-Fluor viability, 18-24 h | Potency, µM (series often up to 46 µM), without a hit: top-dose activity change, negative = cytotoxicity, actives largely listed as inhibitors; further: potency means the concentration at half of the fitted maximal effect; on the % scale 0 is the no-effect control and ±100 the full control effect
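A549 ARE-Fluc cells in 5% FBS OPTI-MEM, 5000 cells/well, rested 2 h then exposed to compounds in concentration-response for 18-24 h at 37 °C. Viability by CellTiter-Fluor fluorescence (Ex 405/Em 525) after 30 min; luciferase luminescence (BugLite, 15 min, RT) read afterwards.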
12-LOX inh: blocks human arachidonate 12S-lipoxygenase. P18054. purified 12hLO, xylenol orange hydroperoxide absorbance. Potency, µM (doses to about 108 µM), for the others: top-dose activity change, negative = inhibition, hits mostly inhibitors. 580,000 tested, 1.1% active. AID 1671190; further: potency means the concentration at half of the fitted maximal effect; on the % scale 0 is the no-effect control and ±100 the full control effect
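Purified human 12hLO (150 nM final) in 25 mM Hepes, 0.01% Triton X-100, pH 7.0 was preincubated 15 min at room temperature with compound. Then 40 uM arachidonic acid was added, 30 min. Hydroperoxide was read by Fe-XO absorbance ratio 573/405 nm.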
Nrf2 inh: blocks Nrf2 signaling | A549 ARE-Fluc reporter, luciferase luminescence, 18-24 h | Potency, µM (titrated, usually from 46 µM), for the others: at the highest dose activity change, negative = inhibition, actives largely listed as inhibitors | 360,000 tested, 2.1% active; further: potency means the concentration at half of the fitted maximal effect; on the % scale 0 is the no-effect control and ±100 the full control effect; nearly all actives have a fitted effect of over 60% in size
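In this cell-based qHTS, ARE-driven firefly luciferase in A549 cells reports Nrf2 activity; the luminescent signal after BugLite lysis is the measured value, with a prior CellTiter-Fluor read for cell health.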
The depositor's hits bear a star; ? = inconclusive; / = no result shown; [ ] = dose if it differs, or a comment. Unless noted, the call rests on the fitted dose curve; in most records, active means well fitted curve in the direction sought with a large enough effect; inconclusive means small, poorly fitted or top-dose-only effect, or another doubt; inactive means no such curve, though single readings can be large; an effect the other way counts as inactive or inconclusive.

SMILES	Nrf2 activator	ERG-DNA inh	LDHA block	A549 viability	12-LOX inh	Nrf2 inh
C=C(C)COc1cccc(C(=O)Nc2ccccc2)c1	/	/	4	/	-59%	/
Cc1ccc(-c2nc(CN(C)Cc3cccc4cnccc34)c(C)o2)s1	4%	10%	3	-2%	-2%	23µM*
FC(F)C(F)(F)Oc1cccc(Nc2nccn3c(-c4cc(C(F)(F)F)cc(C(F)(F)F)c4)cnc23)c1	0%	/	-21	/	12%	/
Cc1cc(/C=C2\SC(=S)NC2=O)c(C)n1-c1ccc(O)cc1	4%	11%	0	?	28µM*	?
Cc1ccc(NC(=O)Cn2c(O)c(N=NC(N)=O)c3ccccc32)cc1	0%	-10%	-7	-6%	-13%	-13%
CCCCc1ccc(NC(=O)Nc2cc(C)nn2C)cc1	0%	32µM*	-5	3%	/	-19%
CC/C(=N\NC(=S)Nc1cc(C)ccc1C)c1ccc(OC(F)F)cc1	0%[9.22 µM]	3%	2	13%	32µM*	-1%
COC(=O)C1=CNC=C(C(=O)OC)C1c1cccc(Cl)c1	/	/	7	/	?	/
Cc1ccc(C2=NNC(c3cccc(F)c3)S2)cc1 (stereo not given)	?	11%	-3	2%	0%	?
Cc1ccc(C(=O)Nc2nc(-c3ccccn3)cs2)o1	2%	5%	2	1%	6%	-26%
c1ccc(-c2nc(NCc3ccco3)c3ccccc3n2)nc1	8%	12%	-2	-26%	7%	21µM*
N#Cc1ccccc1COC(=O)c1ccc(Cl)cc1F	/	/	13	/	?	/
Cc1ccc(-c2cc3c(=O)n(CCNC(=O)c4ccc(Cl)cc4)ccn3n2)cc1C	/	/	/	/	-24%	/
Cc1ccsc1C(=O)N1CCC2(CC1)NC(=O)N(c1ccccc1)N2	/	/	/	/	7.1µM*	/
Cc1ccc(N/N=C/c2ccc(C)s2)cc1	/	/	-19	/	56µM*	/
COc1ccc(NCC(=O)NC(C)(C#N)C(C)C)cc1Cl (stereo not given)	/	/	6	/	?	/
Cc1ccccc1C(=O)Nc1cccc(NC(=S)NC(=O)c2cccs2)c1	2%	-3%	-6	-9%	145%	-21%
N#CC1=C(N)Oc2nc[nH]c(=O)c2C1c1ccc2c(c1)OCO2 (stereo not given)	/	/	6	/	-29%	/
Cc1cc(NC(=O)CSc2ccc3nnc(-c4ccc(Cl)cc4)n3n2)no1	0%	0%	-5	-18%	?	-10%
Cc1cc(C)n2nc(SCC(=O)c3cc(C)n(CC4CCCO4)c3C)nc2n1 (stereo not given)	2%	5%	2	-5%	1%	10µM*
Cc1cccc(C)c1NC(=O)COC(=O)c1cccc2c1C(=O)c1ccccc1C2=O	-1%	5%	1	-3%	-13%	18µM*
Cc1ccc(NC(=O)Cn2cc(C(F)(F)F)cc(Cl)c2=O)cc1S(=O)(=O)N1CCCCC1	0%	18%	0	-13%	5%	23µM*
CCNC(=O)NC(=O)CN(C)c1ccccc1F	/	/	3	/	?	/
CCCC(=O)OC	/	/	/	/	14%[176 µM]	/
Cc1cccc(C)c1OCc1cc(C(=O)N(Cc2c(C)nn(C)c2C)C2CC2)no1	-1%	-3%	-4	-8%	1%	23µM*
SMILES	Nrf2 activator	ERG-DNA inh	LDHA block	A549 viability	12-LOX inh	Nrf2 inh
COc1ccccc1NS(=O)(=O)c1ccc(NC(=O)c2ccncc2)cc1	-1%[9.22 µM]	-8%	-11	-1%	0%	?
Cc1ccc(-n2nc(-c3noc(C(=O)N4CCC(c5ccccc5)C4)n3)c(=O)n(C)c2=O)cc1 (stereo not given)	/	/	-4	/	-9%	/
O=C(c1nc(-c2cccnc2)no1)N1CCN(c2ccc(F)cc2)CC1	/	/	-33*	/	4%	/
Cc1ccc(-n2cc(-c3ccccc3)c3c(N4CCOCC4)ncnc32)cc1	0%	-4%	-7	-20%	7%	23µM*
CCN(C(=O)C1CCCN(c2ncnc3c2nc2n3CCCCC2)C1)c1cccc(C)c1 (stereo not given)	1%	0%	0	-3%	-26%	-33%
CC1CCCC(NC(=S)NC(=O)c2ccccc2Br)C1C (stereo not given)	14%	-5%	1	-12%	22µM*	?
Cc1ccc(NC(=O)CSc2ncnc3ccccc23)cc1S(=O)(=O)N1CCCCC1	12%	-13%	2	?	2%	15µM*
Cc1noc(CSc2ccccc2C(=O)N2CCCc3ccccc32)n1	/	/	-2	/	47%	/
O=C(CSc1nc2ccc([N+](=O)[O-])cc2[nH]1)NC1CCCCC1	0%	4%	0	-6%	1%	/
Cc1ccccc1N=Nc1ccc(O)c2ncccc12	9%	4%	-1	-17%	-37%	-21%
Cc1ccc(-c2nn(Cc3nc(-c4ccccc4)no3)c(=O)c3ccccc23)cc1	/	/	-6	/	-44%	/
COc1cccc(CNC(=O)CN2CCC(c3nc4ccc(C)cc4[nH]3)CC2)c1	0%	-8%	-8	0%	4%	16µM*
Cc1cccc2sc(NNC(=O)c3cc(=O)c4ccccc4o3)nc12	14%	-10%	13	-13%	32µM*	22%
Cc1cccc(NC(=O)C2CCN(S(=O)(=O)c3ccc4c(c3)OCCO4)CC2)n1	4%	1%	-12	-11%	-24%	?
O=C(Nc1nnc(Cc2ccc(Cl)cc2)s1)C1CCN(C(=O)c2ccco2)CC1	/	/	-2	-6%	/	16µM*
N=c1c2c(ccn1-c1ccccc1)Oc1ccc3ccccc3c1C2c1ccccc1 (stereo not given)	/	/	0	?	/	16µM*
CC1(C)CC(=O)C2=C(C1)OC(N)=C(C#N)C2c1c2ccccc2cc2ccccc12 (stereo not given)	/	/	21	/	?	/
O=C(NC(=S)Nc1ccc(CN2CCOCC2)cc1)c1ccc(-c2cccc(Cl)c2)o1	3%	8%	-5	-11%	0%	?
O=C(NCCOc1ccc(Cl)cc1)c1cccc(S(=O)(=O)N2CCCC2)c1	-1%	7%	-3	0%	1%	23µM*
CNC(=S)N/N=C/c1cn(CCOc2ccc(OC)cc2)c2ccccc12	6%	-7%	-4	-1%	40µM*	13%
Cn1nnc(NC(=S)NC(=O)c2ccc3ccccc3c2)n1	2%	/	-8	/	11µM*	/
